# Assay outcomes deposited in PubChem BioAssay by several laboratories.
# Hits are enriched below; roughly 3.6% of the tested compounds scored in any of these assays.
# bCat KO growth: beta-catenin-lacking colon tumor cell growth suppression. 1.5% of 140,000 active. viability, % at 10 µM. HCT116 beta-catenin knockout viability, CellTiter-Glo, 60 h; stronger effect = lower value;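 active = viability at or under a set limit, the compound median less 4 SD, cut at about 6% in these data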;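 also: 0% = Hyamine 1622 control at 20 µM and 100% = untreated cell control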
# hDAT+cocaine: changed human dopamine transporter uptake under cocaine IC80; B-score at 10 µM; 1.3% of 110,000 active; LLC-PK1 hDAT cells, [14C]-dopamine uptake with cocaine IC80; actives deviate in either direction; AID 449768;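 active = Z score or B-score, a plate-position-corrected score, falls beyond the plate's 99.7% confidence bounds, in either direction; inactive = both scores lie inside the 99.7% bounds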;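 also: scored against the spread of the other compound wells on the same plate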
# Target sequence (Q01959 whole entry, looked up): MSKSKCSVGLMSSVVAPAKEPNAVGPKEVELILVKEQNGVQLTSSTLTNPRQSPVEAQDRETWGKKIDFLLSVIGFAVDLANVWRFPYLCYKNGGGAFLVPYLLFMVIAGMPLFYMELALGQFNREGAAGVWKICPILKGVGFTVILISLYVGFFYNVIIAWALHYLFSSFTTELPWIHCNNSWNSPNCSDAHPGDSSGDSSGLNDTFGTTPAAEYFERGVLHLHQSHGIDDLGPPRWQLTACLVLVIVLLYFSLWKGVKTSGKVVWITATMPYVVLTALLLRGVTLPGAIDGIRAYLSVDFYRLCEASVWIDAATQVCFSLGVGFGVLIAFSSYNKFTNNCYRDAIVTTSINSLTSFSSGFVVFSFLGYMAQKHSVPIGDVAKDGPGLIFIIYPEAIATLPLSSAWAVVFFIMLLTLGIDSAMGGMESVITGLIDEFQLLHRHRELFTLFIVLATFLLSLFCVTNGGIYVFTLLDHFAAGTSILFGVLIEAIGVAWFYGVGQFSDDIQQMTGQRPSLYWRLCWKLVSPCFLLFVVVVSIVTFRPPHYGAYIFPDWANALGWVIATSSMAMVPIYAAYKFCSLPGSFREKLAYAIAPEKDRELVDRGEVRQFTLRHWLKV
# PTEN del growth: growth suppressors of cells with PTEN tumor suppressor deletion; HCT116 PTEN-null viability, CellTiter-Glo, 60 h; stronger effect = lower value; viability, % at 10 µM; 1.2% of 140,000 active; AID 827;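 active = viability at or below a set limit, 4 SD under the median of all tested compounds, cut at about 3.7% in these data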;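 also: PTEN knockout HCT116 line with beta catenin targeted HCT116 as companion control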
# WT yeast gro inh: growth inhibition of WT yeast, mitochondrial fusion screen. mitochondrial fusion phenotypic screen, WT strain. inhibition, % at 10 µM. 2.1% of 190,000 active. AID 1362; in the data active = inhibition above about 58%; tested in S. cerevisiae
# * marks the source's active call; other numbers are inactive results; . = not tested or not shown.
SMILES,bCat KO growth,hDAT+cocaine,PTEN del growth,WT yeast gro inh
CC(C)C1C(c2ccccc2)N(C)C(c2ccccc2)CC1(O)c1ccccc1 (centres undefined),25.6,-1.71,24.8,62.9
Clc1ccc(-c2cc3ccccc3nc2N2CCOCC2)cc1,.,.,.,55.2
CC(=O)NC1=C(N(C)C2CCS(=O)(=O)C2)C(=O)c2ccccc2C1=O (centres undefined),3.5*,.,3.4*,11.6
C=C(C)C1CC=C(C)/C(=N\NC(=S)Nc2ccc(C)cc2)C1 (centres undefined),56.5,.,47.8,60.7*
O=C(C1=C[C@H](C2CCCCC2)C[C@H](OCc2ccc(CO)cc2)O1)N1CCN(Cc2ccccc2)CC1,.,1.29,.,72.0*
O=C(Nc1ccccc1C(=O)N/N=C/c1ccncc1)c1ccccc1,.,.,.,77.1*
COc1ccc(CN(C)C(c2ccccc2)c2nnnn2-c2ccccc2C)c(OC)c1C (centres undefined),78.7,0.293,66.2,74.5*
CCOc1cc(CNc2ccc(O)cc2)cc(Br)c1OCc1ccccc1F,4.0*,-1.12,5.2,13.3
CCOc1ccccc1OCCCOc1ccc(C)cc1Br,82.0,.,77.7,58.0*
O=c1cc(CN2CCOCC2)nc(C2CC2)[nH]1,106.8,-7.21*,91.9,-5.5
Cc1cccc(OCc2n(CC(=O)OC3CC(C)CCC3C(C)C)c3ccccc3[n+]2C)c1 (centres undefined),.,.,.,43.5
C=CCN1C(=O)C(CC(=O)O)SC1=Nc1ccc(C)cc1 (centres undefined),.,.,.,5.7
COCCOc1cc(NC(=O)CS(=O)(=O)CC(=O)N(C)C)c(Cl)cc1Cl,.,.,.,-4.9
Cc1ccc(SCCNC(=S)Nc2cc(C)ccc2C)cc1,62.3,1.31,73.8,75.1*
CC(=O)N1CCN(c2cc(N3CCCC3)c(F)cc2[N+](=O)[O-])CC1,.,.,.,12.4
COCCn1c(SCc2nnc(-c3ccccc3)o2)nc2sc3c(c2c1=O)CCC3,103.2,0.79,99.8,97.1*
COc1ccc(C(=O)Nn2c(SCc3ccc([N+](=O)[O-])cc3)nc3ccccc3c2=O)cc1,93.5,0.147,75.4,-6.9
Cc1ccc(-c2nc(NCc3ccco3)c3ccccc3n2)cc1,73.7,.,73.8,67.3*
CCn1c(NCc2ccccn2)nc2c1c(=O)n(C)c(=O)n2C,91.1,4.01*,101.0,-2.6
CC(C)CNC(=S)N1CCN(C(c2ccccc2)c2ccccc2)CC1,80.5,.,76.0,69.8*
Cc1ccc(-n2c(C)nnc2SCC(=O)Nc2ccccc2)cc1,85.9,0.37,93.1,-10.8
CN(c1ccccc1)S(=O)(=O)c1cccc(NC(=O)c2cc(=O)c3ccccc3o2)c1,.,.,.,27.7
COc1cc(CNCCO)cc(Cl)c1OCc1ccccc1Cl,.,.,.,25.3
O=C(COC(=O)CCC(=O)c1ccc(Cl)cc1)NCc1ccco1,.,.,.,-6.9
C=CCn1c(=N)c(C(=O)NCCCOC)cc2c(=O)n3cccc(C)c3nc21,81.0,1.81,77.5,5.9
SMILES,bCat KO growth,hDAT+cocaine,PTEN del growth,WT yeast gro inh
Oc1ccc(/C=N/N2CCN(C3c4ccccc4-c4ccccc43)CC2)c(O)c1,.,.,.,98.0*
C/C(=N/OCc1ccc(Br)cc1)c1ccccn1,.,.,.,27.2
O=C(NC(NC(=S)Nc1ccc(Cl)cc1Cl)C(Cl)(Cl)Cl)c1cccc([N+](=O)[O-])c1 (centres undefined),4.1*,-1.21,3.3*,-18.5
COc1ccc(C(=O)c2coc(-c3ccccc3C(=O)O)c2C(=O)O)cc1,85.5,.,97.5,-19.0
Cc1cc(C)cc(NC(=O)/C=C/c2ccc([N+](=O)[O-])s2)c1,26.0,.,14.2,11.5
CC1CC(=O)NN=C1c1ccc(NCCO)c([N+](=O)[O-])c1 (centres undefined),91.3,-2.61*,91.9,10.2
Cc1ccc2nc(NC(=O)C3CCCN(S(=O)(=O)c4cccc5nsnc45)C3)sc2c1 (centres undefined),41.8,0.169,38.4,64.6*
CCc1c(C)nc(SC(C(=O)O)c2ccccc2)c(C#N)c1C (centres undefined),97.5,.,89.4,-42.2
Cc1[nH]c(=O)c(C(=O)/C=C/c2ccccc2F)c2c1CCCC2,3.9*,-0.569,3.4*,-16.3
COc1ccc(N(C(=O)CCl)C(C(=O)NCCc2ccccc2)c2cccs2)cc1Cl (centres undefined),1.8*,.,0.9*,43.5
NC1=NC[C@H](Cc2ccc(O)cc2)N1CCc1cc(C(F)(F)F)cc(C(F)(F)F)c1,.,-0.0473,.,.
CC(C)C(=O)N1CCC(CN=Cc2c(O)n(C3CCCCC3)c(=O)n(C3CCCCC3)c2=O)CC1,19.3,3.19*,31.7,77.5*
CC(C)CC(=O)/C(=C\c1ccc(Cl)cc1Cl)n1cncn1,1.6*,.,1.3*,66.8
Clc1ccc(-c2n[nH]c3c2CCCC3)cc1,.,.,.,62.1*
CCOC(=O)/C=C/C(=O)Nc1nccs1,47.5,.,47.7,-17.5
COc1ccc(/C=C(/C(=O)c2ccc(Cl)cc2Cl)n2cncn2)cc1,83.3,0.495,81.7,39.2
C/C(=N\NC(=O)CC#N)C1COc2ccccc2O1 (centres undefined),.,.,.,-8.2
CCCN1CCCc2cc(CN(CCCN3CCOCC3)C(=O)Nc3ccc(OCC)cc3)ccc21,91.9,2.73*,90.0,5.9
Cc1cc(Cl)ccc1OCc1cn2cccnc2n1,.,.,.,-6.4
CC(Sc1nc2ccccc2n1C)C(=O)NC(c1ccccc1)c1ccccc1 (centres undefined),81.6,-0.233,72.9,58.5*
CCOC(=O)N1CCN(C(=O)Cn2ccc3c(OC)cccc3c2=O)CC1,.,-0.143,.,-0.7
CCOc1ccc2c(c1)c(N=O)c(O)n2C,86.8,.,87.1,-21.7
CCN(CC)S(=O)(=O)c1cc(OC)c(Cl)cc1OC,.,.,.,1.7
Cc1ccc(S(=O)(=O)CC(=O)c2cc(C)c(O)c(C)c2)cc1,.,.,.,-40.2
CCc1ccccc1NC1=CC(=O)CC(C)(C)C1,.,.,.,-3.3
SMILES,bCat KO growth,hDAT+cocaine,PTEN del growth,WT yeast gro inh
Cc1cccc(C(=O)NC(C(=O)Nc2nc(-c3ccccn3)cs2)C(C)C)c1 (centres undefined),.,.,.,72.5*
CCOc1cc(CNCCO)cc(Br)c1OCc1ccc(Cl)cc1,1.7*,.,1.2*,11.0
O=C1CC(c2ccncc2)c2cc3c(cc2N1)OCCO3 (centres undefined),95.0,0.011,91.1,6.1
CC(C)C1Nc2ccc(S(=O)(=O)N3CCOCC3)cc2NC1=O (centres undefined),.,.,.,8.9
Cn1c(Cl)cnc1C1CC(=O)c2cc(Cl)ccc2O1 (centres undefined),2.8*,-1.05,1.8*,0.4
CC(=O)Nc1cccc(-c2csc(Nc3ccc(Cl)cn3)n2)c1,.,.,.,76.1*
O=C(CN1CCN(c2ccccc2)CC1)Nc1ccc(Oc2ccccc2)cc1,86.6,0.00275,89.6,59.9*
Cc1ccc(OCC(=O)NNC(=S)NC(=O)C(C)(C)C)c(Br)c1,.,.,.,83.8*
